Measured values as given in PubChem BioAssay.
Activity calls are given as the source filed them. Rule as the data show it, unless noted: active = inhibition above about 80%; inactive = the rest.

Tests used:
[1] = LFS_MB_P medulloblastoma growth inhibition, cell-based, chromothripsis tumors, cisplatin or BGB combos (AID 1671449); settings: LFS_MB_P medulloblastoma cells;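 also: cells exposed for 96 hours; 0% = vehicle DMSO and 100% = killing by high DMSO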
[2] = HDN33 neuroblastoma growth inhibition, cell-based, chromothripsis tumors, cisplatin or BGB combos (AID 1671450); settings: HDN33 neuroblastoma cells, stronger effect = higher value;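 also: cells exposed to compound for four days; 0% = vehicle DMSO and 100% = cell killing by high DMSO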
[3] = ICB984 medulloblastoma cell growth inhibition, synergistic combos for chromothripsis tumors, cisplatin or BGB combos (AID 1671451; call rule not given here;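 also: cells exposed for 96 hours before readout; 0% = vehicle DMSO and 100% = killing by high DMSO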); settings: ICB984 medulloblastoma cells, drug combinations, stronger effect = higher value
[4] = LFS_MB_1R medulloblastoma cell growth inhibition, synergistic combos for chromothripsis tumors, cisplatin or BGB combos (AID 1671452); settings: LFS_MB_1R medulloblastoma cells, stronger effect = higher value;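 also: cells exposed for 96 hours before readout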
[5] = HTB85 osteosarcoma cell growth inhibition, synergistic combos for chromothripsis tumors, BGB or cisplatin IC20 combos (AID 1671453); settings: HTB85 osteosarcoma cells, drug combinations, stronger effect = higher value;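 also: cells exposed for 96 hours before readout; 0% = vehicle DMSO and 100% = high DMSO killing control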
[6] = CRL2098 osteosarcoma cell growth inhibition, synergistic combos for chromothripsis tumors, BGB or cisplatin IC20 combos (AID 1671454); settings: CRL2098 osteosarcoma cells, drug combinations, stronger effect = higher value;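 also: cells exposed for 96 h before readout; 0% = vehicle DMSO and 100% = killing by high DMSO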
[7] = HD-MB03 medulloblastoma cell growth inhibition, synergistic combos for chromothripsis tumors, BGB or cisplatin IC20 combos (AID 1671455; in the data active = inhibition above about 83%;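 also: 0% = vehicle DMSO and 100% = high DMSO as cytotoxic control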); settings: HD-MB03 medulloblastoma cells, stronger effect = higher value
[8] = UWB1.289 ovarian carcinoma cell growth inhibition, synergistic combos for chromothripsis tumors, BGB or cisplatin combos (AID 1671456); settings: UWB1.289 ovarian carcinoma cells, stronger effect = higher value;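 also: cells exposed to compound for four days; 0% = vehicle DMSO and 100% = killing by high DMSO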
[9] = LFS_MB_2R medulloblastoma cell growth inhibition, synergistic combos for chromothripsis tumors, cisplatin combos (AID 1671457); settings: LFS_MB_2R medulloblastoma cells, stronger effect = higher value;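 also: cells exposed to compound for four days before readout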
[10] = MDA-MB-436 breast carcinoma cell growth inhibition, synergistic combos for chromothripsis tumors, BGB or cisplatin combos (AID 1671458; call rule not given here;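 also: cells exposed for 96 hours; 0% = vehicle DMSO and 100% = killing by high DMSO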); settings: MDA-MB-436 breast carcinoma growth inhibition, drug combinations, stronger effect = higher value
[11] = UWB1.289_BRCA1 ovarian cancer growth, cell-based, BGB or cisplatin combinations (AID 1671459); settings: UWB1.289 BRCA1 ovarian carcinoma, drug combinations, stronger effect = higher value
[12] = human astrocyte viability loss, single and combined drugs, cytotoxicity control for chromothriptic childhood tumor combination screen, cell-based, BGB or cisplatin IC20 combos (AID 1671460); settings: Human astrocytes, drug combinations, stronger effect = higher value;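 also: cells exposed to compounds for 96 hours before viability readout; 0% = vehicle and 100% = killing control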
[13] = growth inhibition of BT084 medulloblastoma cells, cell-based, ICGC_MB145, cisplatin and BGB IC40 combos (AID 1671461); settings: drug combinations, stronger effect = higher value;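 also: cells exposed to drugs for 96 hours; 0% = vehicle DMSO and 100% = high DMSO full killing control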
[14] = growth inhibition of RCMB18 medulloblastoma cells, cell-based, cisplatin and BGB IC40 combos (AID 1671462); settings: stronger effect = higher value;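 also: cells exposed to compound for four days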
[15] = growth inhibition of CRL1545 osteosarcoma cells, cell-based, cisplatin and BGB IC20 combos (AID 1671464); settings: stronger effect = higher value;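 also: cells exposed to compound for 96 hours before readout; 0% = vehicle DMSO and 100% = high DMSO killing control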
[16] = at 0.5 µM, stronger effect = higher value
[17] = measured here: combination with BGB IC20, at 0.005 µM
[18] = measured here: combination with BGB IC40, at 0.005 µM
[19] = measured here: combination with BGB IC40, at 0.05 µM
[20] = measured here: combination with cisplatin, at 0.5 µM, stronger effect = higher value
[21] = measured here: combination with cisplatin, at 5 µM, stronger effect = higher value
[22] = measured here: with BGB IC20 combination, at 0.5 µM
[23] = measured here: with cisplatin IC20 combination, at 0.5 µM
[24] = measured here: 5 uM single agent, at 5 µM
[25] = measured here: combination with cisplatin, at 0.5 µM
[26] = measured here: combination with cisplatin, at 5 µM
[27] = measured here: with BGB IC20, at 0.5 µM
[28] = measured here: with BGB IC20, at 5 µM
[29] = measured here: with cisplatin IC20, at 0.5 µM
[30] = measured here: with cisplatin IC20, at 5 µM
[31] = measured here: combination with BGB at IC20, at 0.5 µM
[32] = measured here: combination with cisplatin at IC20, at 0.5 µM
[33] = measured here: combo with BGB at IC20, at 0.5 µM
[34] = measured here: combo with cisplatin at IC20, at 0.5 µM
[35] = measured here: inhibition with BGB combination, at 0.05 µM
[36] = measured here: inhibition with cisplatin combination, at 0.05 µM
[37] = measured here: BGB combination, at 0.5 µM
[38] = measured here: BGB combination, at 5 µM
[39] = measured here: cisplatin combination, at 0.5 µM
[40] = measured here: cisplatin combination, at 5 µM
[41] = BGB combination, concentration series, at 5 µM
[42] = cisplatin combination, concentration series, at 5 µM
[43] = measured here: combo with BGB IC20, at 0.5 µM
[44] = measured here: combo with cisplatin IC20, at 0.5 µM
[45] = cisplatin combination, at 0.5 µM
[46] = measured here: BGB IC40 combination 0.05 uM, at 0.05 µM
[47] = measured here: BGB IC40 combination, at 0.05 µM

For `N#Cc1ccc(OC2CCC(NC(=O)CCSc3nc4ccccc4c(=O)[nH]3)CC2)cc1` (stereo unspecified), the inhibition [1, 16] was -11.7% (inactive), the inhibition [1, 17] was -15.6% and the inhibition [1, 18] was -25.5%. The inhibition [1, 19] was -19.3%, the inhibition [1, 20] was -29.6% and the inhibition [1, 21] was -57.3%. For the same compound, the inhibition ([2]; BGB combo, at 5 µM) was 8.7%, the inhibition ([2]; at 0.5 µM) was 15.1% (inactive) and the inhibition ([2]; cisplatin combo, at 5 µM) was 37.4%. It also gave an inhibition [2, 22] of 12.5%, an inhibition [2, 23] of 15.6% and an inhibition ([2]; single agent, at 5 µM) of 35.9%. The inhibition ([3]; BGB IC20 combo, at 0.005 µM) was -4.21%, the inhibition ([3]; BGB IC40 combo, at 0.005 µM) was -8.75% and the inhibition ([3]; BGB IC40 combo, at 0.05 µM) was 7.9%. The inhibition ([3]; at 0.5 µM) was -30.9% (inactive), the inhibition ([3]; cisplatin combo, at 0.05 µM) was 4.58% and the inhibition ([3]; cisplatin combo, at 0.5 µM) was -24.9%. For the same compound, the inhibition ([3]; cisplatin combo, at 5 µM) was -26.6%, the inhibition [3, 24] was 2.34% and the inhibition ([4]; at 0.5 µM) was -15.5% (inactive). For the same compound, the inhibition [4, 19] was -12.5%, the inhibition [4, 25] was -1.66% and the inhibition [4, 26] was -48.1%. For the same compound, the inhibition ([5]; at 0.5 µM) was 8.65% (inactive), the inhibition [5, 27] was 1.42% and the inhibition [5, 28] was -9.23%. The inhibition [5, 29] was 9.73%, the inhibition [5, 30] was -13.4% and the inhibition ([5]; single agent, at 5 µM) was 12.3%. For the same compound, the inhibition ([6]; at 0.5 µM) was -13.9% (inactive), the inhibition [6, 31] was 25.6% and the inhibition [6, 32] was -58.5%. For the same compound, the inhibition ([7]; at 0.5 µM) was 5.55% (inactive), the inhibition [7, 33] was 2.46% and the inhibition [7, 34] was 7.46%. For the same compound, the inhibition ([8]; at 0.5 µM) was 13.3% (inactive), the inhibition [8, 35] was -10.8% and the inhibition [8, 36] was 9.73%. For the same compound, the inhibition ([9]; at 0.5 µM) was -13.3% (inactive), the inhibition [9, 25] was -14.4% and the inhibition [9, 26] was -3.9%. For the same compound, the inhibition ([10]; at 0.5 µM) was 3.61% (inactive), the inhibition [10, 37] was -7.72% and the inhibition [10, 38] was -9.87%. The inhibition [10, 39] was 1.31%, the inhibition [10, 40] was 0.512% and the inhibition [11, 41] was 24.2%. For the same compound, the inhibition ([11]; at 0.5 µM) was 9.54% (inactive), the inhibition [11, 42] was -12.4% and the inhibition ([12]; at 0.5 µM) was 37.4% (inactive). For the same compound, the inhibition [12, 43] was 26.2%, the inhibition [12, 44] was 40.6% and the inhibition ([13]; at 0.5 µM) was 0.647% (inactive). It also gave an inhibition [13, 45] of -17.2%, an inhibition ([13]; cisplatin combination, at 5 µM) of -3.13% and an inhibition [13, 46] of -41.1%. The inhibition ([13]; single agent, at 5 µM) was -16.5%, the inhibition ([14]; at 0.5 µM) was 7.33% (inactive) and the inhibition ([14]; cisplatin combo, at 5 µM) was -24.6%. The inhibition [14, 47] was -11.2%, the inhibition [14, 25] was 27.6% and the inhibition ([14]; single agent, at 5 µM) was -12.9%. The inhibition ([15]; at 0.5 µM) was -30% (inactive), the inhibition [15, 22] was -19.6% and the inhibition [15, 23] was -37.4%. The inhibition ([15]; single agent, at 0.05 µM) was 34.4% and the inhibition ([15]; single agent, at 5 µM) was 4.49%.
For `NC(=O)c1cccc2cn(-c3ccc(C4CCCNC4)cc3)nc12` (stereo unspecified), the inhibition [1, 16] was -22.2% (inactive), the inhibition [1, 17] was 9.92% and the inhibition [1, 18] was -8.03%. The inhibition [1, 19] was -6.95%, the inhibition [1, 20] was -37.4% and the inhibition [1, 21] was -29.2%. For the same compound, the inhibition ([2]; BGB combo, at 5 µM) was -13.1%, the inhibition ([2]; at 0.5 µM) was -12.8% (inactive) and the inhibition ([2]; cisplatin combo, at 5 µM) was 28.2%. The inhibition [2, 22] was -14.6%, the inhibition [2, 23] was -19.6% and the inhibition ([2]; single agent, at 5 µM) was 44.3%. It also gave an inhibition ([3]; BGB IC20 combo, at 0.005 µM) of -10.7%, an inhibition ([3]; BGB IC40 combo, at 0.005 µM) of -50.8% and an inhibition ([3]; BGB IC40 combo, at 0.05 µM) of -43.2%. The inhibition ([3]; at 0.5 µM) was -25.3% (inactive), the inhibition ([3]; cisplatin combo, at 0.05 µM) was -48.9% and the inhibition ([3]; cisplatin combo, at 0.5 µM) was -42.4%. The inhibition ([3]; cisplatin combo, at 5 µM) was -33%, the inhibition [3, 24] was -12.1% and the inhibition ([4]; at 0.5 µM) was -17.8% (inactive). It also gave an inhibition [4, 19] of -23.5%, an inhibition [4, 25] of -55.4% and an inhibition [4, 26] of -54.7%. For the same compound, the inhibition ([5]; at 0.5 µM) was -22% (inactive), the inhibition [5, 27] was -26.2% and the inhibition [5, 28] was -8.36%. For the same compound, the inhibition [5, 29] was -25.1%, the inhibition [5, 30] was 8.74% and the inhibition ([5]; single agent, at 5 µM) was 31.7%. The inhibition ([6]; at 0.5 µM) was -34.1% (inactive), the inhibition [6, 31] was -52.1% and the inhibition [6, 32] was -0.058%. For the same compound, the inhibition ([7]; at 0.5 µM) was -5.6% (inactive), the inhibition [7, 33] was -17.4% and the inhibition [7, 34] was 6.18%. For the same compound, the inhibition ([8]; at 0.5 µM) was -3.23% (inactive), the inhibition [8, 35] was 2.85% and the inhibition [8, 36] was -19.1%. For the same compound, the inhibition ([9]; at 0.5 µM) was -4.32% (inactive), the inhibition [9, 25] was -10.3% and the inhibition [9, 26] was -4.18%. The inhibition ([10]; at 0.5 µM) was 13.9% (inactive), the inhibition [10, 37] was -2.85% and the inhibition [10, 38] was -6.33%. For the same compound, the inhibition [10, 39] was 15.6%, the inhibition [10, 40] was 32.2% and the inhibition [11, 41] was -5.8%. For the same compound, the inhibition ([11]; at 0.5 µM) was 0.96% (inactive), the inhibition [11, 42] was 23.7% and the inhibition ([12]; at 0.5 µM) was -10.9% (inactive). For the same compound, the inhibition [12, 43] was -10.9%, the inhibition [12, 44] was -15.8% and the inhibition ([13]; at 0.5 µM) was -8.13% (inactive). It also gave an inhibition [13, 45] of -15.8%, an inhibition ([13]; cisplatin combination, at 5 µM) of -1.06% and an inhibition [13, 46] of 4.73%. For the same compound, the inhibition ([13]; single agent, at 5 µM) was -30.1%, the inhibition ([14]; at 0.5 µM) was -4.94% (inactive) and the inhibition ([14]; cisplatin combo, at 5 µM) was -39.1%. The inhibition [14, 47] was -13.7%, the inhibition [14, 25] was -10.1% and the inhibition ([14]; single agent, at 5 µM) was -43.2%. For the same compound, the inhibition ([15]; at 0.5 µM) was -29.8% (inactive), the inhibition [15, 22] was -55.3% and the inhibition [15, 23] was -17%. The inhibition ([15]; single agent, at 0.05 µM) was -35.4% and the inhibition ([15]; single agent, at 5 µM) was 30.1%.
